ELG1 genotox: induces genotoxicity in HEK293T cells with luciferase-tagged ELG1; HEK293T ELG1-luciferase reporter, luminescence, 16 h; Potency, µM (top dose mostly 46 µM), usual class: activators; 330,000 compounds, 1.3% hits; also: nearly all actives have a fitted effect of over 60% in size
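DMSO vehicle served as control against compound-treated ELG1-luciferase HEK293T cells; exposure lasted 16 hr at 37 °C and 5% CO2, followed by ONE-Glo luminescence detection after 30 min.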
NPC1 promoter act: NPC1 promoter activation | 320,000 compounds, 2.4% hits | Huh7 NPC1 promoter luciferase reporter, 24 h | Potency, µM (highest dose often 9.22 µM), hits mostly activators; also: nearly all actives have a fitted effect of over 60% in size
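Quantitative HTS used a cell-based reporter: Huh7 cells stably bearing the NPC1 promoter upstream of luciferase were treated with compounds for 24 h, and promoter activation was read as luminescence.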
SMN2 splice enh: SMN2 splice variant enhancement; HEK293 SMN2-luciferase splicing reporter, luminescence, 30-36 h; AID 1458; Potency, µM (doses to about 46.1 µM), actives largely listed as activators; 210,000 compounds, 2.8% hits; also: nearly all actives have a fitted effect of over 55% in size
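qHTS luciferase splicing reporter: luminescence rises when SMN2 exon 7 is included in transfected HEK293 cells. Compound exposure lasted 30-36 h at 37C, with 4.5 mM final sodium butyrate as control, followed by a ONE-Glo read.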
FLuc modulator: inhibits or activates purified firefly luciferase, miR-21 counter-screen | P08659 | purified FLuc, Km substrates, luminescence inhibition | Potency, µM (titrated, usually from 57.5 µM), usual class: inhibitors | 360,000 compounds, 6.9% hits | AID 588342; also: nearly all actives have a fitted effect of over 55% in size
Target sequence (P08659 whole entry, looked up): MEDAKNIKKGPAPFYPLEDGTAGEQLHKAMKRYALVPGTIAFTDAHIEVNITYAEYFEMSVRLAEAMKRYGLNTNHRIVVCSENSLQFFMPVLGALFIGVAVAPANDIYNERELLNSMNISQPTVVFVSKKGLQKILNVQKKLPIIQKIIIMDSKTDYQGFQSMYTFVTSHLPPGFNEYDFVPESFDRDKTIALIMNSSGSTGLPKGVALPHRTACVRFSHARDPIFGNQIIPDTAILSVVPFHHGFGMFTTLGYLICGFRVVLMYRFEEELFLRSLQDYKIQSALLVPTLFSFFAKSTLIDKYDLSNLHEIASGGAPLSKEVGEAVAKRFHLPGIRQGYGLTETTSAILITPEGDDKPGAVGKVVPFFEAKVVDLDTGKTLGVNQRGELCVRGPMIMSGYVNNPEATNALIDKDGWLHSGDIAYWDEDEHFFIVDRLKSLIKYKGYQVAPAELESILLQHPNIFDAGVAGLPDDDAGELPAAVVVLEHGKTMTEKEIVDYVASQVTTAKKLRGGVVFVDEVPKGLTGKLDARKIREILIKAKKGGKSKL
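Purified P. pyralis luciferase, 10 nM final, with Km-level 10 uM D-luciferin and 10 uM ATP in 50 mM Tris acetate pH 7.5, 10 mM Mg acetate, 0.01% Tween-20, 0.05% BSA; 6-point qHTS titration about 60 µM downward; luminescence read.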
Rab9 prom act: activates the Rab9 promoter. Huh7 Rab9 promoter-luciferase reporter, luminescence, 24 h. Potency, µM (top dose mostly 9.22 µM), usual class: activators. 320,000 compounds, 2.8% hits; also: nearly all actives have a fitted effect of over 60% in size
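Huh7 cells stably carrying Rab9 promoter–luciferase reporter, plated 1500 cells/well, compound added after 2 h and incubated 24 h at 37 °C; luciferase luminescence then read after 10 min with detection reagent.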
Hits are given with their value; - = inactive; ? = inconclusive; . = no result given; [ ] = remark or other dose. A selection: hits, their analogues and other compounds. The true share with any hit is near 7.5%. Calls follow the shape of the dose curve; as a rule, active = well fitted curve in the direction sought with a large enough effect; inconclusive = small, poorly fitted or top-dose-only effect, or another doubt; inactive = no such curve, though single readings can be large; an effect the other way counts as inactive or inconclusive.

SMILES	ELG1 genotox	NPC1 promoter act	SMN2 splice enh	FLuc modulator	Rab9 prom act
CCOC(=O)c1sc(-c2cccs2)nc1C	-	-	-	17µM	-
Cc1ccc2c3c(cccc13)-c1ccccc1C2=O	-	-	?	19µM	-
C=CCSc1nncn1/N=C/c1ccc(OC)cc1	20.6µM	2.82µM	12.6µM	6.75µM	2.24µM
CNC(=O)COC(=O)c1cc(-c2ccco2)nc2ccccc12	-	-	.	?	-
Fc1ccc(C2=Nc3cccc4cccc(c34)N2)cc1	-	-	-	15µM	?
COc1cc(NCCC(=O)O)c2ncccc2c1	.	.	-[9.22 µM]	.	.
O=C(Nc1ccc(Oc2ccc(C(=O)O)c(C(=O)O)c2)cc1)c1cccs1	-	-	.	21µM	-
Oc1[nH]c2ccccc2c1N=Nc1nc2ccccc2s1	0.461µM	3.55µM	2.51µM	1.35µM	1.12µM
Cc1occc1C(=O)N/N=C/c1ccccn1	?	-	.	?	?
Cc1cc(C(F)(F)F)n2ncc(-c3ccc(F)cc3)c2n1	-	-	-	-	-
N#Cc1c(CSCC(=O)O)cc(=O)n2c1[nH]c1ccccc12	-	-	.	?	-
CCC(=O)c1ccc(-c2ccccc2)cc1	?	-	?	15.1µM	-
COc1ccc(NC(=O)c2ccc3c(c2)N(C)CCS3)cc1	?	2µM	.	3.4µM	4µM
COCCNc1nnc(SC(C)C(=O)Nc2c(C)n(C)n(-c3ccccc3)c2=O)s1 (configuration not stated)	-	-	.	-	-
CCC(=O)N(Cc1ccco1)c1nc(C(=O)Nc2ccc(Cl)cc2)c(C)s1	-	-	-	-	-
COc1ccc(OC)c(S(=O)(=O)N2Cc3ccccc3CC2C(=O)Nc2nccs2)c1 (configuration not stated)	-	-	35µM	-[2.3 µM]	?
CC(C)(C)C1CCc2[nH]c3ccccc3c(=O)c2C1 (configuration not stated)	?	-	-	6.01µM	-
Cc1ccsc1C(=O)Nc1nccs1	-	?	.	?	?
COc1cc(SC)ccc1C(=O)OCC(=O)NC1CCCCC1	-	-	-	-	-
Cc1ccc(N=Cc2c(O)c3ccccc3n(C)c2=O)cc1	-	-	.	0.43µM	-
O=C(NCc1ccc2c(c1)OCO2)O[C@@H]1C(=O)c2cc(Br)ccc2O[C@H]1c1ccc2c(c1)OCO2	.	.	-	.	.
Cc1ccc(/C=C2\SC(=S)N(CCC(=O)NNC(=O)c3cccc(O)c3)C2=O)cc1	-	-	.	?	-
CC(C)[C@H](NC(=O)c1ccccc1Cl)C(=O)Nc1ccc(S(=O)(=O)Nc2nccs2)cc1	-	.	.	.	.
CC(C)(C)c1cc(NC(=O)c2ccco2)no1	1.3µM	1.8µM	.	5.4µM	0.63µM
Cc1ccccc1NC(=O)c1cc(=O)c2ccccc2o1	-	-	-	-	-
SMILES	ELG1 genotox	NPC1 promoter act	SMN2 splice enh	FLuc modulator	Rab9 prom act
CCCCC(=O)Nc1cc(Cl)ccc1C(=O)O	-	-	-	?	-
Cc1ccc(C(=O)Nc2nccs2)cc1	?	2.8µM	10µM	8.5µM	2.2µM
CCCCn1c(N)c(N(CC(C)C)C(=O)C2CC(=O)N(c3ccc(CC)cc3)C2)c(=O)[nH]c1=O (configuration not stated)	-	-	.	-	-
CCOc1ccc(C(=O)Nc2ccc(S(=O)(=O)N3CCOCC3)cc2)cc1OCC	-	-	-	-	-
CC(=O)Nc1ccc(C(=O)NCC(=O)OCc2c(F)cccc2Cl)cc1	-	-	?	19µM	-
COc1cc(/C=C2\SC(=S)N(NC(=O)c3ccccc3OC)C2=O)ccc1O	-	-	.	4.3µM	-
COc1ccc(C(=O)Cc2cc(OC)c(OC)cc2[N+](=O)[O-])c(OC)c1	-	-	-	16.9µM	-
CN(C)c1ccc(N=Nc2cccc(F)c2)cc1	0.65µM	2µM	.	0.24µM	3.5µM
CCc1ccc(S(=O)(=O)NCc2nc3cccnc3n2Cc2ccccc2Cl)cc1	.	.	.	-	.
CC(C)(CN1CCN(C(c2ccccc2)c2ccccc2)CC1)NS(=O)(=O)c1ccccc1	-	-	.	-	-
Cc1cc(-c2n[nH]c(=S)n2/N=C/C(Cl)=C/c2ccccc2)n[nH]1	?	-	?	-	?
O=C(CSc1nc2ccccc2[nH]1)c1ccccc1F	?	1.41µM	.	8.49µM	1.58µM
COc1ccc(OC)c(-c2csc(NC(=O)c3ccccc3F)n2)c1	-	-	.	15.1µM	-
